# Source: PubChem BioAssay
# An excerpt weighted towards active compounds, which were near 9.2% of everything screened.
# Rab9 prom act = activates the Rab9 promoter. Huh7 Rab9 promoter-luciferase reporter, luminescence, 24 h. Potency, µM (top dose mostly 9.22 µM), for inactives: at the top dose activation, negative = inhibition, hits mostly activators. hit rate 2.8% among 320,000; note: % of control where 0% means no effect; nearly all actives have a fitted effect of over 60% in size
#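 Stable Rab9-luc Huh7, 1500 cells/well, 2 h settle; cmpd in DMSO, 24 h, 37 °C/5% CO2; luciferase reagent 10 min RT; luminescence.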
# NPC1 prom act = NPC1 promoter activation; hit rate 2.4% among 320,000; AID 485313; Potency, µM (doses to about 9.22 µM), for inactives: at the highest dose activation, usual class: activators; Huh7 NPC1 promoter luciferase reporter, 24 h; note: % of control where 0% means no effect; nearly all actives have a fitted effect of over 60% in size
#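 Huh7 reporter cells (NPC1 promoter driving luciferase) are dosed with compound for 24 h at 37 °C, 5% CO2; luciferase detection reagent is then added and luminescence measured after 10 min at ambient temperature.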
# ELG1 repair inh = inhibitors of ELG1-dependent DNA repair in HEK293T cells; HEK293T ELG1-luciferase reporter, luminescence, 16 h; DNA damage induced by 5-fluorouridine; Potency, µM (top dose mostly 46.1 µM), for inactives: top-dose activity change, negative = inhibition, usual class: inhibitors; hit rate 2.3% among 330,000; note: % is set by controls: 0 for no effect and ±100 for the full control effect; nearly all actives have a fitted effect of over 55% in size
#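 Overnight (16 hr) co-exposure of 2,000 cells/well to 5-fluorouridine and compound at 37 °C preceded detection. Luciferase was quantified via ONE-Glo luminescence; loss of signal denotes inhibition.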
# SMN2 splice up = increases expression of the SMN2 splice variant; HEK293 SMN2-luciferase splicing reporter, luminescence, 30-36 h; Potency, µM (doses to about 46.1 µM), for the others: at the highest dose activity change, positive = activation, usual class: activators; hit rate 2.8% among 210,000; AID 1458; note: % of control where 0% means no effect; nearly all actives have a fitted effect of over 55% in size
#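 HEK293 cells carry an SMN2 […]–luciferase reporter in which exon 7 inclusion puts luciferase in frame. Cells were plated 10-12 h before compound addition, then incubated 30-36 h at 37C. ONE-Glo luminescence was read; sodium butyrate at 4.5 mM final served as control.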
# FLuc counter = counter-screen for miR-21 project: firefly luciferase inhibitors or activators; P08659; purified FLuc, Km substrates, luminescence inhibition; Potency, µM (top dose mostly 57.5 µM), inactives show at the top dose activity change, negative = inhibition, usual class: inhibitors; hit rate 6.9% among 360,000; AID 588342;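 note: plate controls were vehicle for no effect and reference inhibitor for full effect; nearly all actives have a fitted effect of over 55% in size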
# Target sequence (P08659 whole entry, looked up): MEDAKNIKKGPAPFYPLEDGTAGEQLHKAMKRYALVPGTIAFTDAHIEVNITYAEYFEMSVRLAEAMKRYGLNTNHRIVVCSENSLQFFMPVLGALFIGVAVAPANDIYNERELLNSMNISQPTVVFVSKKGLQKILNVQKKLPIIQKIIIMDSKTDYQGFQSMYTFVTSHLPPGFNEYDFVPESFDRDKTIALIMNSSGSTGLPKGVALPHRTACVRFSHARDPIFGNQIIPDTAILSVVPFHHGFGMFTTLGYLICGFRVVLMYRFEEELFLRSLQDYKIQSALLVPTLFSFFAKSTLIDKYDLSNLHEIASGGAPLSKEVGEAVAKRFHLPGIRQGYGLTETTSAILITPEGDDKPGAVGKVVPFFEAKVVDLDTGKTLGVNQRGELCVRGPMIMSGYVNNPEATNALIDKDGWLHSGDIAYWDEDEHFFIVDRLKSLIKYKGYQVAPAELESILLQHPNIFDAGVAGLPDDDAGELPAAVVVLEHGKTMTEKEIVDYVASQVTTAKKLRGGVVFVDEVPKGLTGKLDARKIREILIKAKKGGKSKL
#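 Purified P. pyralis luciferase, 10 nM final, with Km-level 10 uM D-luciferin and 10 uM ATP in 50 mM Tris acetate pH 7.5, 10 mM Mg acetate, 0.01% Tween-20, 0.05% BSA; 6-point qHTS titration about 60 µM downward; luminescence read.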
# ELG1 genotoxic = induces genotoxicity in HEK293T cells with luciferase-tagged ELG1 | HEK293T ELG1-luciferase reporter, luminescence, 16 h | Potency, µM (highest dose often 46 µM), without a hit: at the highest dose activity change, positive = activation, usual class: activators | hit rate 1.3% among 330,000; note: % of control where 0% means no effect; nearly all actives have a fitted effect of over 60% in size
#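 HEK293T cells expressing luciferase-tagged ELG1 were exposed to compound or DMSO vehicle for 16 hr at 37 °C and 5% CO2. Luciferase activity was then measured with ONE-Glo after 30 min at room temperature.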
# An asterisk follows results filed as active; ? = inconclusive; / = no result shown; [ ] = dose if it differs, or a comment. Calls come from the whole dose curve; as a rule, active = well fitted curve in the direction sought with a large enough effect; inconclusive = small, poorly fitted or top-dose-only effect, or another doubt; inactive = no such curve, though single readings can be large; an effect the other way counts as inactive or inconclusive. Potency is the fitted concentration of half-maximal effect.
SMILES,Rab9 prom act,NPC1 prom act,ELG1 repair inh,SMN2 splice up,FLuc counter,ELG1 genotoxic
COc1ccccc1C(=O)Nc1ccc2c(c1)OCO2,2.5µM*,?,?,18%,13µM*,15µM*
O=[N+]([O-])c1cccc(/C=C/c2ccccn2)c1,?,?,?,/,13µM*,8%
CSc1ncccc1C(=O)OCC(=O)c1ccccc1Br,-2%,1%,-11%,-6%,8.5µM*,10%
COC(=O)c1c(C)[nH]c(C(=O)/C=C/c2ccccc2F)c1C,1µM*,1.3µM*,?,/,0.3µM*,4.6µM*
Brc1cccc(-c2nnco2)c1,-8%,1%,-3%,9%,0%,0%
Cc1nc(SCC(=O)N2CCOCC2)c2c(C)c(C)sc2n1,0%,-4%,?,/,1%,-5%
O=C1N[C@@H](Cc2c[nH]c3ccccc23)COC(=O)[C@@H](Cc2ccc(F)cc2)C/C=C\C[C@H]1CC(=O)N(CCO)Cc1ccccc1,/,/,18µM*,/,/,-11%
CCNc1ccccc(-c2ccc3ccccc3n2)c1=O,?,?,?,11µM*,12µM*,?
C=CCn1c(Oc2cc(C)ccc2C)nc2c1c(=O)n(C)c(=O)n2C,0%,2%,?,2%,2%,-20%
Cc1ccc(-n2nc(C)c3nc(CCC(=O)Nc4cccc(C)c4C)c(=O)n(C)c32)cc1,/,/,/,/,6%,/
CCc1ccccc1NC(=O)CSc1nnc(COc2ccccc2Cl)o1,/,/,/,-10%,17µM*,/
Cc1cc(C)c2c(N=NN3CCCCC3)[nH]nc2n1,23%,20%,?,1%,19µM*,17%
CCOC(=O)c1ccccc1NC(=O)Cn1c(=O)n(Cc2nc(C)no2)c(=O)c2ccccc21,/,/,/,/,-10%,/
CC(=O)N1CCCN(Cc2cn(-c3cc(C)ccc3C)nc2-c2ccccc2)CC1,-2%,-2%,-7%,/,6%,-6%
COc1ccc(-c2nc3nc(C)cc(=O)n3[nH]2)cc1,18%,-3%,12%,1%,17µM*,3%
COc1ccc(C)cc1-n1nnnc1SCn1nnc2ccccc2c1=O,-18%,0%,5.8µM*,-44%,-3%,-3%
O=C(Nc1ccc2ccccc2c1)c1cccc([N+](=O)[O-])c1,?,?,?,/,12µM*,?
N#C/C(=N\O)c1nc(-c2ccccc2)cs1,1%,1%,-4%,-9%,-11%,0%
CCOc1ccc(/C=C(\C#N)C(=O)Nc2cccnc2)cc1,-2%,0%,-5%,-2%,0%,1%
CC(=O)N1CCN(c2ccc(NC(=O)c3ccc(Br)o3)cc2Cl)CC1,20%,13%,?,21%,?,-4%
COc1ccc(N2C(=O)/C(=C/c3cccs3)NC2=S)cc1,0%,0%,21%,?,?,4%
CCc1ccc(-c2cc(C(=O)NN3CCOCC3)c3ccccc3n2)s1,1%,1%,?,12%,7.6µM*,10%
COc1ccc(C(=O)Nc2ccc(Cl)c(S(=O)(=O)N3CCOCC3)c2)cc1,/,/,9.2µM*,/,/,-17%
COc1cccc(OCC(=O)NCC2CCCO2)c1 (stereo unspecified),/,/,12%,/,/,0%
Cc1ccc(S(=O)(=O)n2nc(-c3ccco3)nc2SCc2ccccc2)cc1,22%,18%,?,16µM*,24µM*,15%
SMILES,Rab9 prom act,NPC1 prom act,ELG1 repair inh,SMN2 splice up,FLuc counter,ELG1 genotoxic
COc1ccc(CNC(=O)C[C@H]2C[C@H](C(=O)N3CCCCC3)[C@@]3(C)c4[nH]c5cc(-c6ccco6)ccc5c4CCN3C2=O)cc1OC,/,/,21µM*,/,/,-10%
CCOc1ccc(/C=C2\SC(=S)N(CC(=O)N(CCO)C(C)(C)C)C2=O)cc1,-2%,0%,-17%,-15%,12µM*,-8%
Cc1ccc(Cn2c(C)c3cnn(CC(=O)NC4CCCC4)c(=O)c3c2C)cc1,1.3µM*,?,?,/,?,12%
O=C(N/N=C/c1c(Cl)cccc1Cl)c1ccc(F)cc1,20%,12%,26%,-4%,?,10%
O=c1cccccc1NN=C1CCCCCC1,3.2µM*,2.2µM*,?,/,6µM*,15µM*
COc1cccc(/C=N/NC(=O)CN2CC(c3ccccc3)CC2=O)c1O (stereo unspecified),-19%,-8%,-12%,-48%,12µM*,4%
COc1ccc(-n2nc(C(=O)N3CCCC(C)C3)c3c4ccccc4n(C)c3c2=O)cc1Cl (stereo unspecified),/,/,/,3%,3%,/
CN1c2ccsc2C(O)=C(C(=O)Nc2ccccc2)S1(=O)=O,3%,0%,?,18%,15µM*,0%
COC(=O)c1[nH]c2cc(OC)c(OC)cc2c1NC(=O)c1cccc(OC)c1,13%,15%,?,-13%,5.4µM*,-1%
O=C(Nc1ccnn1C1CCN(Cc2ccc(C#CCCO)cc2)CC1)c1cccc(F)c1,12%,-3%,1%,/,4%,-5%
Cc1ccc(C(=O)NNC(=O)c2cc(C)nc3ccccc23)cc1,3%,-1%,6%,/,?,1%
Brc1ccc(-c2nnc(-c3ccco3)o2)cc1,4µM*,3.2µM*,?,/,8.5µM*,?
CC(=O)Oc1ccc(C(=O)NCCc2ccccc2)cc1,0.5µM*,0.4µM*,?,8.9µM*,9.5µM*,15%
c1ccc2c(c1)CC/C2=N/Nc1nc2ccccc2[nH]1,2.5µM*,?,?,11µM*,6.7µM*,?
CC1=CCC(COC(=O)Nc2ccccc2)CC1 (stereo unspecified),4µM*,2.8µM*,?,18µM*,6.7µM*,?
Cc1c(C)n(C)c2ccc(C(=O)NCCN3CCOCC3)cc12,0%,-1%,16%,/,-4%,4%
Cc1cc(C)cc(NC(=O)COC(=O)CCCNC(=O)c2ccc(Cl)cc2)c1,-5%,0%,17%,16%,12µM*,-1%
COc1ccc(-c2nn(-c3cccc([N+](=O)[O-])c3)c3c2cnc2cc4c(cc23)OCO4)cc1,/,/,/,/,-7%,/
O=C(c1cc[n+]([O-])cc1)N1CCc2c([nH]c3ccccc23)C1c1ccccc1Cl (stereo unspecified),-5%,-2%,-13%,/,-2%,-3%
O=C(Nc1ccc(S(=O)(=O)N2CCCCC2)cc1)C1CCCO1 (stereo unspecified),3%,-5%,-2%,/,2%,-1%
CCc1nnc(SCC(=O)Nc2ccc(NC(C)=O)cc2)n1-n1cccc1,1%,-1%,?,/,10%,-1%
O=C(CCCOc1ccc(Cl)cc1Cl)N/N=C/c1ccccc1O,-27%,-15%,?,-82%,-18%,0%
CN1CCC[C@@H]1c1cccnc1.O=C(O)c1ccccc1O.O=C([OH2+])c1ccccc1O.O=C([OH2+])c1ccccc1O.[Mn],/,/,/,-1%[9.22 µM],/,/
O=c1c2ccccc2cnn1CCOc1cccc(Br)c1,?,3.5µM*,?,/,9.5µM*,?
